TGFb inhibitor – blocks TGF-b signaling; HepG2 CAGA-GFP TGF-b/SMAD3 reporter, GFP fluorescence, 18 h; TGF-beta stimulated, 500 pg/mL final; Potency, µM (titrated, usually from 46.1 µM), inactives show top-dose activity, negative = inhibition, usual class: inhibitors; hit rate 1.2% among 410,000; AID 588855; further: potency means the concentration at half of the fitted maximal effect; on the % scale 0 is the no-effect control and ±100 the full control effect; nearly all actives have a fitted effect of over 65% in size
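Inhibition of TGF-beta-driven CAGA-GFP reporter expression in HEPG2 cells is measured by cellular GFP fluorescence after 18 h stimulation with 500 pg/mL recombinant TGF-beta in 1% FBS medium at 37 degrees C.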
IL-1B inflam inh – inhibitors of inflammasome signaling (IL-1 beta secretion); activity change, % at 57.5 µM; THP-1 LPS/ATP IL-1B secretion, AlphaLISA, 16 h; active compounds read low; hit rate 4.7% among 360,000; in the data active means activity change below about -50%; inconclusive means mostly about -30% to -49%; further: on the % scale 0 is the no-effect control and ±100 the full control effect
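Secreted IL-1B measured by AlphaLISA bead assay after 16 h compound exposure of THP-1 cells; compounds (final up to 57.5 uM) added 1 h before LPS (250 ng/mL) and ATP (1.25 mM) stimulation; lower signal means less secretion.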
DT40 TDP1 CPT – growth inhibition of DT40 Tdp1-/-;hTDP1 cells with camptothecin (screen for TDP1 inhibitors). Potency, µM (top dose mostly 46.2 µM), without a hit: top-dose activity change, negative = growth inhibition, usual class: inhibitors. hit rate 12% among 420,000. AID 686979. chicken DT40 Tdp1-/-;hTDP1 cells + 20 nM CPT, ATP luminescence, 48 h; further: potency means the concentration at half of the fitted maximal effect; on the % scale 0 is the no-effect control and ±100 the full control effect; nearly all actives have a fitted effect of over 55% in size
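Cell growth measured by CellTiter-Glo luminescence after a minimum 48 h, 37 C compound exposure with 20 nM CPT in Tdp1-knockout DT40 cells stably expressing hTDP1, seeded 400/well; qHTS titration format.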
HepG2 viability – HepG2 cytotoxicity, counter-screen for TGF-b inhibitors. HepG2 CAGA-GFP viability, ATP luminescence, 18 h. Potency, µM (series often up to 46.1 µM), inactives show at the top dose activity change, negative = cytotoxicity, usual class: cytotoxic. hit rate 0.76% among 410,000; further: potency means the concentration at half of the fitted maximal effect
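CellTiter-Glo luminescence gave cytotoxicity after 18 hours at 37 degrees C. The cells were HepG2 CAGA-GFP in 1% FBS DMEM, stimulated with 500 pg/mL TGF-beta after compound addition. %Activity was normalised to no-cell wells (complete cell-killing) and DMSO (no toxicity), and curves were fitted and classified.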
TDP1 inh – TDP1 (human) enzyme inhibition. AID 485290. hit rate 0.28% among 350,000. recombinant TDP1, AlphaScreen DNA substrate cleavage. Potency, µM (top dose mostly 130 µM), inactives show top-dose activity change, negative = inhibition, hits mostly inhibitors; further: potency means the concentration at half of the fitted maximal effect; on the % scale 0 is the no-effect control and ±100 the full control effect; nearly all actives have a fitted effect of over 40% in size
Target sequence (Q9NUW8 whole entry, looked up): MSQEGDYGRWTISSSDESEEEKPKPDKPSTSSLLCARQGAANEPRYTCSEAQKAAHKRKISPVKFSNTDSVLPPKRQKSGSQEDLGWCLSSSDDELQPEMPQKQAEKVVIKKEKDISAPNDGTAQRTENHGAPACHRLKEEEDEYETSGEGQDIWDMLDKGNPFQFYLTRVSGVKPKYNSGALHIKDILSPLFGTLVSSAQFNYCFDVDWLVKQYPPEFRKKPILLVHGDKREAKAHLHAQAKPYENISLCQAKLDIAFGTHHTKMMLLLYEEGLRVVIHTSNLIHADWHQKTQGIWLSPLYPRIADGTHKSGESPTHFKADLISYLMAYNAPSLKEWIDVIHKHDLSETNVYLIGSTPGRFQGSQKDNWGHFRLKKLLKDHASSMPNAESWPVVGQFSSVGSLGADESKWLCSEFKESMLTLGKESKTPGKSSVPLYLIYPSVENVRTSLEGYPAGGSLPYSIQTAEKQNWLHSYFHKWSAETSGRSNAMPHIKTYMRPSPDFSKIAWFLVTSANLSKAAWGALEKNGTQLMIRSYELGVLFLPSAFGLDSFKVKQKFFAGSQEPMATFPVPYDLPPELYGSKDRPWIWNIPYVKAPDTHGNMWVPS
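Enzyme-compound mixtures sat 15 min at room temperature, followed by a 5 min reaction with 15 nM final substrate and 10 min with AlphaScreen beads. Recombinant human Tdp1 was used at 1 nM final.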
DT40 TDP1 no CPT – qHTS for Inhibitors of human tyrosyl-DNA phosphodiesterase 1 (TDP1): qHTS in cells in absence of CPT. hit rate 15% among 420,000. Potency, µM (doses to about 46.2 µM), inactives show at the highest dose activity change, negative = growth inhibition, usual class: inhibitors. AID 686978, 2013. DT40 Tdp1-/- hTDP1 cells, no CPT, ATP luminescence, 48 h; further: potency means the concentration at half of the fitted maximal effect; on the % scale 0 is the no-effect control and ±100 the full control effect; nearly all actives have a fitted effect of over 55% in size
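Growth of hTDP1-complemented DT40 Tdp1-knockout cells is measured by ATP luminescence after at least 48 hr compound exposure at 37 °C, with DMSO substituting for the 20 nM CPT used in the parallel screen.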
Starred values were filed as active, the others as inactive; i = inactive; ? = inconclusive; . = not tested or not shown; ! = not confirmed by another sample; [ ] = another dose, or the depositor's remark. Rows were chosen to be rich in hits. Some 19% of all compounds tested hit in one or more screens of this group. Unless noted, the call rests on the fitted dose curve; in most records, active means well fitted curve in the direction sought with a large enough effect; inconclusive means small, poorly fitted or top-dose-only effect, or another doubt; inactive means no such curve, though single readings can be large; an effect the other way counts as inactive or inconclusive.

SMILES	TGFb inhibitor	IL-1B inflam inh	DT40 TDP1 CPT	HepG2 viability	TDP1 inh	DT40 TDP1 no CPT
COc1ccc(-c2c(-c3cc(OC)cc(OC)c3)n(C)c3ccc(-c4ccc(N(C)C)nc4)cc23)cc1	11%	39	21µM*	7%	5%	18µM*
O=C(/C=C/c1ccc(Cl)cc1Cl)NC(=S)Nc1ccc(CN2CCOCC2)cc1	?	-14	16µM*	-43%	5%	13µM*
Cc1cccc(C)c1NC(=O)C(c1ccccc1OC(F)(F)F)N1CCN(C/C=C/c2ccccc2)CC1 (stereo unspecified)	?	?	16µM*	-25%	.	15µM*
CCOc1ccccc1NC(=O)COc1coc(CN2CCc3ccccc32)cc1=O	-1%	19	?	-11%	0%	?
O=C(NC1(C(F)(F)F)C(=O)Nc2c1c(=O)[nH]c(=O)n2-c1ccccc1)c1ccccc1Cl (stereo unspecified)	-1%	.	-15%	-2%	-4%	-20%
O=C(Nc1cc(Cl)cc(Cl)c1)c1cc(S(=O)(=O)NC2CCCC2)ccc1F	?	.	?	-90%	3%	21µM*
CCCC(=O)N1CCc2cc(OC)c(OC)cc2C1COc1ccccc1OC (stereo unspecified)	-2%	0	?	-1%	5%	18µM*!
Cc1ccc(OCC(=O)NCC(c2ccc(Cl)cc2)N2CCCCC2)cc1 (stereo unspecified)	5%	.	?	-19%	-2%	?
Cc1ccc(S(=O)(=O)Nc2ccc(S(=O)(=O)NCC3CCCO3)cc2)cc1 (stereo unspecified)	1%	-16	10%	-3%	13%	7%
Cc1cccc(Cn2ccc(NC(=O)c3ccc4c(c3)OCO4)n2)c1	-7%	-52*	8%	-9%	2%	-27%
COc1ccccc1CCN1COc2c(cc3c(C)c(C)c(=O)oc3c2C)C1	-18%	.	?	-38%	9%	?
Cc1nc2ccccn2c1C(=O)N/N=C/c1ccc([N+](=O)[O-])cc1	3%	33	-3%	-42%	.	-2%
CCOC(=O)c1sc(NC(=O)CCSC)nc1C	-3%	-10	?	-5%	8%	?
COc1ccc(S(=O)(=O)NCc2ccncc2)cc1NC(=O)c1ccccc1	0%	15	21µM*	-19%	-1%	16µM*
Cc1cccc(C)c1OCC(=O)N/N=C/c1cccnc1	-3%	13	?	-11%	-10%	15µM*
COc1ccc(Nc2nnc(-c3ccc(C)c(S(=O)(=O)N4CCOCC4)c3)c3ccccc23)cc1	?	.	15µM*	23%	5%[12.3 µM]	7.3µM*
Cc1ccc(OCCCCn2c(CCNC(=O)C3CCCCC3)nc3ccccc32)cc1	-21%	.	?	-2%	1%	16µM*
Cc1ccccc1Nc1nn2c(=O)c3ccc(C(=O)N4CCCC(C)C4)cc3nc2s1 (stereo unspecified)	-1%	0	15µM*	0%	3%	16µM*
O=C(C[n+]1cccc2ccccc21)c1ccccc1	4%	-13	-2%	0%	4%	-17%
COc1cccc(-c2cc(C(F)(F)F)nc(N3CCOCC3)n2)c1	48%	-5	-21%	-26%	-9%	-29%
Cc1ccnc2c(Cl)cccc12	?	.	?	-25%	.	1%
Cc1[nH]c2ccccc2c1/C=N/Nc1ccc(F)cc1F	.	.	.	.	7%	.
O=C(OCC(=O)N1CCN(S(=O)(=O)c2ccc(Cl)cc2)CC1)c1ccc([N+](=O)[O-])o1	-13%	?	18µM*	-23%	-2%	?
CCOC(=O)c1ccc(NC(=O)c2ccccc2[N+](=O)[O-])cc1	-16%	12	-7%	-23%	4%	18µM*
CC1(Cc2ccc(OC(F)(F)F)cc2)C(=O)Nc2c(Cl)ccc(Cl)c21 (stereo unspecified)	16µM*	48	?	-113%	.	?
SMILES	TGFb inhibitor	IL-1B inflam inh	DT40 TDP1 CPT	HepG2 viability	TDP1 inh	DT40 TDP1 no CPT
CCOc1cccc2cc(-c3csc(NC(=O)CCC(=O)N4CCC(C)CC4)n3)c(=O)oc12	-3%	-2	?	-12%	-2%	16µM*
Cn1c(=O)n(C)c2cc([N+](=O)[O-])c(N3CCN(C(=O)c4ccc(Cl)cc4)CC3)cc21	-10%	-80*	?	-4%	2%	?
O=C(C1CCCCC1)N1CCC2CC1c1cc(N3CCCCC3)ccc12 (stereo unspecified)	-17%	51	18µM*	-19%	.	21µM*
CC1CC(C)CN(CC(=O)NNC(=O)COc2ccc(Cl)cc2)C1 (stereo unspecified)	-11%	-8	-20%	1%	-1%	-4%
COc1cccc(CNC(=O)Nc2cn(CC(C)C)c(=O)c3ccccc23)c1	-8%	.	-24%	-11%	2%	?
O=C(Nc1ccc(S(=O)(=O)N2CCOCC2)cc1)c1ccc(CN2CCc3ccccc3C2)cc1	-7%	?	1.2µM*	-16%	0%	0.92µM*
Cc1ccc(CN2CC[C@H]3C=CCc4cccc(c43)C2)cc1	?	19	?	-47%	4%	21µM*
COc1ccc(CNC(=O)CSc2ncc3c(n2)-c2cc(Cl)ccc2N(C)S3(=O)=O)cc1	0%	.	?	-2%	5%	-26%
O=C(CN1CCN(S(=O)(=O)c2ccc(Cl)c(C(F)(F)F)c2)CC1)NC(=O)NC1CCCCC1	-21%	-15	21µM*	-4%	.	?
NC(=O)c1ccsc1NC(=O)COC(=O)Cc1cccc2ccccc12	-1%	3	9.2µM*	-10%	4%	10µM*
O=C(NC1CC1)C1=C[C@@H](c2csc3ccccc23)C[C@@H](OCCCCO)O1	?	-1	-19%	-19%	0%	-20%
NC(N)=NCCCC(NC(=O)c1ccccc1)C(=O)Nc1ccc2ccccc2c1 (stereo unspecified)	9%	-28	-21%	0%	.	?
Cc1nc(/C(=N/O)C(N)=O)cs1	14%	19	-11%	3%	0%	11%
CCOC(=O)C1=CCC2C(=O)N(CC)C(=O)C12 (stereo unspecified)	-8%	47	?	-13%	.	3%
Clc1ccc(-c2nc3ccc(Cl)cn3c2Cc2ccccc2)cc1	-16%	24	?	-17%	.	?
CCc1nc2ccc(C(=O)NCCOc3ccc(OC)cc3)cn2c1N(C)C(=O)C1CCCCC1	0%	-8	?	-3%	.	21µM*
O=C(NC1CCCC1)C(c1ccccn1)N(Cc1ccccc1F)C(=O)c1csnn1 (stereo unspecified)	-12%	0	-11%	-2%	12%	2%

High-throughput results as filed in PubChem BioAssay.
